# PubChem BioAssay (NCATS)
# Records with an inconclusive call do not appear. The source made the active and inactive calls. Unless noted, the call rests on the fitted dose curve; in most records, active means well fitted curve in the direction sought with a large enough effect; inconclusive means small, poorly fitted or top-dose-only effect, or another doubt; inactive means no such curve, though single readings can be large; an effect the other way counts as inactive or inconclusive.
# Assays:
# [1] = qHTS profiling for inhibitors of Plasmodium falciparum (3D7) proliferation (AID 743322);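 further: infected erythrocytes exposed to compound for 72 h before lysis; 100% = DMSO vehicle wells and 0% = 0.29 µM artemisinin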; conditions: P. falciparum 3D7 proliferation; at 28.7 µM (top of the series)
# In short: (§1)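 Parasite DNA was quantified by SYBR Green I fluorescence (ex 485, em 535 nm) after overnight lysis in saponin/Triton buffer at room temperature. Cultures at 0.3% parasitemia and 2.5% hematocrit were first exposed to compound for 72 h at 37 C; signals were normalised to artemisinin (0.29 uM) and vehicle wells.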
# [2] = qHTS profiling for inhibitors of Plasmodium falciparum (DD2) proliferation (AID 743323; call rule not given here); conditions: lower = more inhibition; at 28.7 µM (top of the series)
# In short: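 Parasite DNA quantified by SYBR Green fluorescence (ex 485, em 535 nm) after saponin/Triton lysis and overnight dark incubation. Cultures: 0.3% parasitemia, 2.5% hematocrit, 72 h, 37 C; data scaled between DMSO and 0.29 uM artemisinin.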
# [3] = qHTS profiling for inhibitors of Plasmodium falciparum (HB3) proliferation (AID 743324); conditions: Plasmodium falciparum HB3 blood-stage proliferation; at 28.7 µM (top of the series);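 further: 100% = DMSO vehicle wells and 0% = artemisinin-treated control wells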
# In short: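 SYBR Green fluorescence (485 ex/535 em) of lysed cultures, incubated overnight at room temperature in the dark, quantifies parasite DNA. Infected erythrocytes at 0.3% parasitemia and 2.5% hematocrit were exposed 72 h; values normalized to DMSO and 0.29 uM artemisinin controls.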
# [4] = qHTS profiling of the MIPE4 collection as inhibitors of Plasmodium falciparum (3D7) proliferation (AID 743344; call rule not given here;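 further: scaled between DMSO vehicle wells and 0.29 µM artemisinin as full inhibition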); conditions: P. falciparum 3D7 in erythrocytes, SYBR Green DNA fluorescence, 72 h; at 28.5 µM (top of the series) unless noted
# In short: as §1
# [5] = qHTS profiling of the MIPE4 collection as inhibitors of Plasmodium falciparum (DD2) proliferation (AID 743345; call rule not given here); conditions: P. falciparum Dd2 in erythrocytes, SYBR Green DNA, 72 h; at 28.5 µM (top of the series) unless noted
# In short: as §1
# [6] = qHTS profiling of the MIPE4 collection as inhibitors of Plasmodium falciparum (DD2) proliferation (Rep 2) (AID 743346; call rule not given here); conditions: P. falciparum Dd2 in erythrocytes, SYBR Green DNA, 72 h; at 28.5 µM (top of the series) unless noted
# In short: as §1
# [7] = qHTS profiling of the MIPE4 collection as inhibitors of Plasmodium falciparum (HB3) proliferation (AID 743347; call rule not given here;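 further: plate controls were DMSO vehicle wells for no effect and artemisinin wells for full effect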); conditions: P. falciparum HB3 in erythrocytes, SYBR Green DNA, 72 h; at 28.5 µM (top of the series) unless noted
# In short: as §1
# [8] = High-throughput drug toxicity screening in the BPDCN cell line Gen2.2 (AID 1224824; call rule not given here;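 further: cells exposed to compounds for 48 h before reading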); conditions: Gen2.2 BPDCN cells; at 45.8 µM (top of the series) unless noted
# In short: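 Seed 500 exponentially growing Gen2.2 cells/well; add compounds by pin tool; incubate 48 h, 37 °C, 5% CO2; add CellTiter-Glo, 15 min RT; read luminescence. % activity vs DMSO (100%) and bortezomib (0%).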
# [9] = qHTS assay for measurement of the activity of small molecule inhibitors on Zika virus induced Caspase-3 activity in human iPSC derived neural progenitor cells (hNPCs) (AID 1224857); further: nearly all actives have a fitted effect of over 65% in size; further: potency means the concentration at half of the fitted maximal effect
# In short: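 After overnight (16–20 h) culture at 350 cells/well, hNPCs get compound, then ZIKV 2 FFU/cell one hour later. Six hours on, Caspase-Glo 3/7 is added and luminescence measured.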
# [10] = qHTS Screen of the MIPE 4.0 Collection Against Ewings Sarcoma (RDES) (AID 1259252); further: nearly all actives have a fitted effect of over 35% in size; further: potency means the concentration at half of the fitted maximal effect
# In short: (§2)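 Compound titrations go onto adherent log-phase cells 4 h after seeding, incubate 48 h at 37C, then CellTiter-Glo luminescence reports viability relative to DMSO and cell-free controls.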
# [11] = qHTS Screen of the MIPE 4.0 Collection Against Ewings Sarcoma (TC71) (AID 1259253); further: nearly all actives have a fitted effect of over 40% in size; further: potency means the concentration at half of the fitted maximal effect
# In short: as §2
# [12] = qHTS Screen of the MIPE 4.0 Collection Against Ewings Sarcoma (EW8) (AID 1259255); further: nearly all actives have a fitted effect of over 35% in size; further: potency means the concentration at half of the fitted maximal effect;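 on viability: 100% = DMSO-treated cells and 0% = medium-only wells without cells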
# In short: as §2
# [13] = qHTS Screen of the MIPE 4.0 Collection Against Ewings Sarcoma (TC32) (AID 1259256); further: nearly all actives have a fitted effect of over 45% in size; further: potency means the concentration at half of the fitted maximal effect
# In short: as §2
# [14] = qHTS assay for measurement of the activity of small molecule inhibitors on Zika virus induced Caspase-3 activity in human astrocytoma cells (AID 1224859);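 further: plate controls were ZIKV-infected untreated cells for no effect and uninfected cells for full effect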
# In short: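 Inhibition of Zika-induced caspase-3/7 activity: SNB-19 cells, 1 h compound pretreatment, ZIKV 2 FFU/cell for 6 h at 37 C, Caspase-Glo luminescence read-out.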
# [15] = Identifying Small Molecule Inhibitors of Pancreatic Cancer Stem Cells (A2780, Spheroid) (AID 1259357); conditions: Potency: A2780 spheroid viability;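 further: spheroids pre-formed over 14 days in stem cell medium on hydrogel; potency means the concentration at half of the fitted maximal effect; compound exposure lasted 48 h before the ATP luminescence read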
# In short: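 Spheroids grown 14 days in stem cell media on hydrogel-coated nonadherent plates; 2D lines seeded directly. Compounds added after 4 h attachment, 48 h at 37C, 5% CO2; CellTiter-Glo luminescence normalized to DMSO (no inhibition) and no-cell wells (full inhibition).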
# [16] = Identifying Small Molecule Inhibitors of Pancreatic Cancer Stem Cells (SN12C, Adherent) (AID 1259358);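 further: potency means the concentration at half of the fitted maximal effect; cell survival measured after 48 h of compound exposure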
# In short: (§3)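 Viability is scored by CellTiter-Glo luminescence 48 h after dosing, expressed as percent activity against vehicle and no-cell references. Spheroid formats rely on cells cultured 14 days in stem cell media beforehand.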
# [17] = Identifying Small Molecule Inhibitors of Pancreatic Cancer Stem Cells (Panc1, Spheroid) (AID 1259359);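 further: potency means the concentration at half of the fitted maximal effect; compound exposure lasted 48 h before reading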
# In short: as §3
Structure (SMILES),remaining parasite growth % (stronger effect = lower value) [1] [%],"activity, percent of control [2] [%]","remaining proliferation (% of control), lower = more inhibition [3] [%]","parasite growth, % of DMSO control [4] [%]","parasite growth remaining, % of DMSO control (lower = more inhibition) [5] [%]","parasite growth, % of control (lower = inhibition) [6] [%]","growth, % of control [7] [%]","cell viability, % of control (lower = more cytotoxic) [8] [%]",Potency [9],Potency [10],Potency [11],Potency [12],Potency [13],Potency [14],Potency [15],Potency [16],Potency [17]
CCC[C@H](NC(=O)C(C#N)=Cc1cccc(Br)n1)c1ccccc1,26.8,23.2,14.8,11.6,6.9,17.5,4.55,15.9,inactive,7.43 µM (active),7.43 µM (active),6.62 µM (active),7.43 µM (active),–,–,–,–
CN(C1CCc2c(c3ccccc3n2CC(=O)O)C1)S(=O)(=O)c1ccc(F)cc1 (stereo unspecified),–,–,–,15.9,93.1,–,19.9,243,inactive,inactive,inactive,inactive,inactive,inactive,–,–,–
CCCn1c(=O)c2[nH]c(-c3cnn(Cc4cccc(C(F)(F)F)c4)c3)nc2n(CC)c1=O,–,–,–,62.2,73.8,–,51.8,49.4,inactive,inactive,inactive,inactive,inactive,–,–,–,–
CC1(C)OC2=C(C(=O)c3ccccc3C2=O)[C@H](NCc2ccccc2)[C@H]1O,-2.33,0.336,-1.28,–,7.16,6.48,3.94,12,18.7 µM (active),2.64 µM (active),2.64 µM (active),2.96 µM (active),3.32 µM (active),–,14.8 µM (active),26.4 µM (active),0.743 µM (active)
CC(C)c1cnn2c(NCc3ccccc3)cc(N[C@@H](CO)[C@H](O)CO)nc12,–,–,–,21.9,61.8,21.4,14.5,3.01,inactive,0.469 µM (active),0.264 µM (active),0.372 µM (active),0.296 µM (active),inactive,–,–,–
Nc1nccc(Oc2ccc(NC(=O)c3c[nH]cc(-c4ccc(F)cc4)c3=O)cc2F)c1Cl,7.57,18.6,1.21,4.72,50.4,8.39,6.32,7.66,inactive,–,2.96 µM (active),0.743 µM (active),2.64 µM (active),inactive,–,–,–
CN(C)CC=CC(=O)Nc1cc2c(Nc3ccc(F)c(Cl)c3)ncnc2cc1O[C@H]1CCOC1,-0.281,0.518,0.188,6.72,7.96,9.26,8.85,6.25,inactive,18.7 µM (active),16.6 µM (active),20.9 µM (active),16.6 µM (active),inactive,–,–,11.8 µM (active)
